# How the values were obtained:
# Assay in all cases: DAPPL (digital affinity profiling via proximity ligation, sequencing); 10 mM Tris-HCl pH 7.5, 50 mM NaCl, 1 mM DTT, 4% glycerol, room temperature, 30 min; GST-TFs on glutathione beads, 16-mer random dsDNA library, 0.1% formaldehyde crosslink after washing; high values mean tight binding
# FLI1 = target: T1, FLI1 (Homo sapiens, UniProt Q01543 1-452); details: protein: recombinant; tags: N-terminal GST; dsDNA, one strand shown
# T1 sequence: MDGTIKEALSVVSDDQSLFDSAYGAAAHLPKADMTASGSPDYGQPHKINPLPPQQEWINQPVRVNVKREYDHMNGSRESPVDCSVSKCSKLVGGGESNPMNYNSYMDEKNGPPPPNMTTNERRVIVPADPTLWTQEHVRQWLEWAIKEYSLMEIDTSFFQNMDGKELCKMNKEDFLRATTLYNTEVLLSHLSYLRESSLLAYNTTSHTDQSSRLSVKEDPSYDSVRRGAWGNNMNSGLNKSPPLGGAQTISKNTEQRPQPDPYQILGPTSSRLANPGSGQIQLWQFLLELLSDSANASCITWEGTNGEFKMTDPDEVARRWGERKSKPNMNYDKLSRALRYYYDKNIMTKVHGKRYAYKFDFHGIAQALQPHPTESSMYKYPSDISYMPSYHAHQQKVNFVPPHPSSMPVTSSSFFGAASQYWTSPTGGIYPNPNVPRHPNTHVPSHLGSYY
# Method in brief: (§1)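 Pools were built from human transcription factors expressed in yeast as GST fusions, captured on glutathione beads and DNA-barcoded, along with a tag-only sample. Incubation with 200 nmole of a 16-mer random double-stranded DNA library lasted 30 min at room temperature in Tris/NaCl/DTT/glycerol buffer, and was followed by washing, 0.1% formaldehyde crosslinking, proximity ligation, PCR amplification and Illumina NextSeq500 sequencing. Binding signal is the quotient of each hexamer's read frequency for a factor and its frequency for the tag-only sample.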
# ELK1 = target: T2, ELK1 (Homo sapiens, UniProt P19419 1-428); details: protein: recombinant; tags: N-terminal GST; dsDNA, one strand shown
# T2 sequence: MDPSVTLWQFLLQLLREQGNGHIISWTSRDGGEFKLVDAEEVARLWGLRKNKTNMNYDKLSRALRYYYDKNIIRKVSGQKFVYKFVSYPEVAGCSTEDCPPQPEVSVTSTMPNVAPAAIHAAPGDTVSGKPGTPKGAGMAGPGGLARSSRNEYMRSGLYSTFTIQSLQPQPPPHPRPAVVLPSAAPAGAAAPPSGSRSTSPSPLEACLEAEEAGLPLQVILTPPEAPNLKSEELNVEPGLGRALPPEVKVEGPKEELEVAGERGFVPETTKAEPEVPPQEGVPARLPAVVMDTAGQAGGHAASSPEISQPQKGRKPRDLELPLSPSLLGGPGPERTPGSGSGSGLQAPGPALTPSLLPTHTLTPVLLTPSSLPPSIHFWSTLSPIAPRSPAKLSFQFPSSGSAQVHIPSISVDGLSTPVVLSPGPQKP
# Method in brief: as §1
# GABPA = target: T3, GABPA (Homo sapiens, UniProt Q06546 1-454); details: protein: recombinant; tags: N-terminal GST; dsDNA, one strand shown
# T3 sequence: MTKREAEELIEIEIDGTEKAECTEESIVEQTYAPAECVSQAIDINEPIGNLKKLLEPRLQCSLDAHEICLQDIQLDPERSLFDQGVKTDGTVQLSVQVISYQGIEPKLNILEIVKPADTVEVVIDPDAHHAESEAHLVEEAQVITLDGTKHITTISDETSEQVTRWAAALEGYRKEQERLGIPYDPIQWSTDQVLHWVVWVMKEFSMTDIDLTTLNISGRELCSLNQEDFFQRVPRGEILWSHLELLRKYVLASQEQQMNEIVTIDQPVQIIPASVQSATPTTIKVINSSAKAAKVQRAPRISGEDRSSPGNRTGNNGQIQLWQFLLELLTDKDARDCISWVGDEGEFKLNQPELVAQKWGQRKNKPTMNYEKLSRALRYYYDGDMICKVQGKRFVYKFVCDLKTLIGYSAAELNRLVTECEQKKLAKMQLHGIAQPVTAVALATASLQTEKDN
# Method in brief: as §1
# ERG = target: T4, ERG (Homo sapiens, UniProt P11308 1-479); details: protein: recombinant; tags: N-terminal GST; dsDNA, one strand shown
# T4 sequence: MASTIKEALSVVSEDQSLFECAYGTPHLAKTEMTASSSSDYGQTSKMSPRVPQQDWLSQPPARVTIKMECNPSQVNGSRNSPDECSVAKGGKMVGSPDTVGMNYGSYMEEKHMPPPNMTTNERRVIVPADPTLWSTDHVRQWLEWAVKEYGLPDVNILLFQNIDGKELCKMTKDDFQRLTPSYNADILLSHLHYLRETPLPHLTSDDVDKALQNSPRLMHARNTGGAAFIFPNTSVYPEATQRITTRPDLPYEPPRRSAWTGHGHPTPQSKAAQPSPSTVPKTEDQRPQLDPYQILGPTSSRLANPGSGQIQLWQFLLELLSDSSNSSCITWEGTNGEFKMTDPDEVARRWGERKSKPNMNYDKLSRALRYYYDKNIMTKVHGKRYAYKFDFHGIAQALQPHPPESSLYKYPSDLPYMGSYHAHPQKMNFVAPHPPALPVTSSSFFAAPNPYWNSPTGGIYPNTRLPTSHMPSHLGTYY
# Method in brief: as §1
# ELF1 = ELF1 (Homo sapiens, UniProt P32519 1-619); details: protein: recombinant; tags: N-terminal GST; dsDNA, one strand shown
# Sequence of ELF1 (P32519 whole entry): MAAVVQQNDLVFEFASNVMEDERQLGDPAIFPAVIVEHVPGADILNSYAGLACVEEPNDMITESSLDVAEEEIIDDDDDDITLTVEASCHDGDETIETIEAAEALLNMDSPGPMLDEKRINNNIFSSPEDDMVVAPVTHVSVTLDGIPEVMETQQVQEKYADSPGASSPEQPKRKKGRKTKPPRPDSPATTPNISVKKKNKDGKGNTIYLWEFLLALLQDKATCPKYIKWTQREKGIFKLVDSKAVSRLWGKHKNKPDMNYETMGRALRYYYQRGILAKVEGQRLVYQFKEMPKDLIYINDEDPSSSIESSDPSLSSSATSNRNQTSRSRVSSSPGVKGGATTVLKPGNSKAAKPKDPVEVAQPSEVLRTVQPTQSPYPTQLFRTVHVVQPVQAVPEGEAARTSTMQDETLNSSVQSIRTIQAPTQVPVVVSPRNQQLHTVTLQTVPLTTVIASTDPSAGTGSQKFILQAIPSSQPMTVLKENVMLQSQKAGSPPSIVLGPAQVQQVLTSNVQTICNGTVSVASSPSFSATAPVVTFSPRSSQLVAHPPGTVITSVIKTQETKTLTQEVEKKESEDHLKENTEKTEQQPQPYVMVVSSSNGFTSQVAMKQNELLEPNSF
# Method in brief: as §1
# EHF = target: T5, EHF (Homo sapiens, UniProt Q9NZC4 1-300); details: protein: recombinant; tags: N-terminal GST; dsDNA, one strand shown
# T5 sequence: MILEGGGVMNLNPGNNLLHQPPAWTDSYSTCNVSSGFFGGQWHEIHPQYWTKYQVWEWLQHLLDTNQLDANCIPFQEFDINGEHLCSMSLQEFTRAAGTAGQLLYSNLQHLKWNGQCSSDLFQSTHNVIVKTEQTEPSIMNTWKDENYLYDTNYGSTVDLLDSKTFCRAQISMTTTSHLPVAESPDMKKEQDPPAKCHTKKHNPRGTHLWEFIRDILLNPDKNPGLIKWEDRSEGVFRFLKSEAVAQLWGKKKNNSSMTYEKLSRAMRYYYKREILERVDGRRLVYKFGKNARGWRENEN
# Method in brief: as §1
# SPI1 = SPI1 (Homo sapiens, UniProt P17947 1-270); details: protein: recombinant; tags: N-terminal GST; dsDNA, one strand shown
# Method in brief: as §1
# SPIB = SPIB (Homo sapiens, UniProt Q01892 1-262); details: protein: recombinant; tags: N-terminal GST; dsDNA, one strand shown
# Sequence of SPIB (Q01892 whole entry): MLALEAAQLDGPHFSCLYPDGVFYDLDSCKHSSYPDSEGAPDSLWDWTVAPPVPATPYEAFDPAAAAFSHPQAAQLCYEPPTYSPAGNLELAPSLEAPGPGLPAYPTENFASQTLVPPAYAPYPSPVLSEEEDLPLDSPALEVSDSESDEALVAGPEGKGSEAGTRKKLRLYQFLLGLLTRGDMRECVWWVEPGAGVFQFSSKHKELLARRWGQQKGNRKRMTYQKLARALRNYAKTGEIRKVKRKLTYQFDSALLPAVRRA
# Method in brief: as §1
# ELK3 = target: T6, ELK3 (Homo sapiens, UniProt P41970 1-407); details: protein: recombinant; tags: N-terminal GST; dsDNA, one strand shown
# T6 sequence: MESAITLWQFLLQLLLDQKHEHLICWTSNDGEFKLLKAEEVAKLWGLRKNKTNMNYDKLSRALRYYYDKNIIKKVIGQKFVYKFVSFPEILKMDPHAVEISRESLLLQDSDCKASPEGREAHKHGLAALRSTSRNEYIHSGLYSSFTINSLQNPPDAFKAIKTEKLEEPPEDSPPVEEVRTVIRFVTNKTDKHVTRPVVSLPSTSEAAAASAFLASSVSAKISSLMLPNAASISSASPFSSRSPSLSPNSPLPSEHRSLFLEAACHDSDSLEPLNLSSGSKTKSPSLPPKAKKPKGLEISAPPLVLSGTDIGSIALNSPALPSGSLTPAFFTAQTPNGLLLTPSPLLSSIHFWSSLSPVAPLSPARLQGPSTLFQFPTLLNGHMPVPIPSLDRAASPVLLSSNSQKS
# Method in brief: as §1
# FEV = target: T7, FEV (Homo sapiens, UniProt Q99581 1-238); details: protein: recombinant; tags: N-terminal GST; dsDNA, one strand shown
# T7 sequence: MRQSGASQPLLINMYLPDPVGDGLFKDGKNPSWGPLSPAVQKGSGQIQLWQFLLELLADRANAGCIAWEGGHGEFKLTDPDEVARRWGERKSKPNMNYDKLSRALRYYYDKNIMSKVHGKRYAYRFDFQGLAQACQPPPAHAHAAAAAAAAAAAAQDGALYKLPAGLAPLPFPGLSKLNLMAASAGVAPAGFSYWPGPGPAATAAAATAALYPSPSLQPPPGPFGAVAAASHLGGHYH
# Method in brief: as §1
# ETV5 = ETV5 (Homo sapiens, UniProt P41161 1-510); details: protein: recombinant; tags: N-terminal GST; dsDNA, one strand shown
# Sequence of ETV5 (P41161 whole entry): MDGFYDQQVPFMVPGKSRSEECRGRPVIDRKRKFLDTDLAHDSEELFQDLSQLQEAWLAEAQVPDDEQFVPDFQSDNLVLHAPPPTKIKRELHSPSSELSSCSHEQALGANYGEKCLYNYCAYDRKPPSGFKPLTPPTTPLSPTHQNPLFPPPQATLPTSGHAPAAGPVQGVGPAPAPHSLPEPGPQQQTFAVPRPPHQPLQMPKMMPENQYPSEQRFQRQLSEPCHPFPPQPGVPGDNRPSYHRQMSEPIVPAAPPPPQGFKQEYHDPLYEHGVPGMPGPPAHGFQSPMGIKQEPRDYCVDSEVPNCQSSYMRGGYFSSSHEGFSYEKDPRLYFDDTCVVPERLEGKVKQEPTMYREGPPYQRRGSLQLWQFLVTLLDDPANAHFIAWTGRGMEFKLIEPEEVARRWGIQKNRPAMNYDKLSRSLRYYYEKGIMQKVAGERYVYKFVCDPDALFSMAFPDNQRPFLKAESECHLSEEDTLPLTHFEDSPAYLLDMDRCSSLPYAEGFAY
# Method in brief: as §1
# HSF1 = HSF1 (Homo sapiens, UniProt Q00613 1-529); details: protein: recombinant; tags: N-terminal GST; chain copies: 3; dsDNA, one strand shown
# Sequence of HSF1 (Q00613 whole entry): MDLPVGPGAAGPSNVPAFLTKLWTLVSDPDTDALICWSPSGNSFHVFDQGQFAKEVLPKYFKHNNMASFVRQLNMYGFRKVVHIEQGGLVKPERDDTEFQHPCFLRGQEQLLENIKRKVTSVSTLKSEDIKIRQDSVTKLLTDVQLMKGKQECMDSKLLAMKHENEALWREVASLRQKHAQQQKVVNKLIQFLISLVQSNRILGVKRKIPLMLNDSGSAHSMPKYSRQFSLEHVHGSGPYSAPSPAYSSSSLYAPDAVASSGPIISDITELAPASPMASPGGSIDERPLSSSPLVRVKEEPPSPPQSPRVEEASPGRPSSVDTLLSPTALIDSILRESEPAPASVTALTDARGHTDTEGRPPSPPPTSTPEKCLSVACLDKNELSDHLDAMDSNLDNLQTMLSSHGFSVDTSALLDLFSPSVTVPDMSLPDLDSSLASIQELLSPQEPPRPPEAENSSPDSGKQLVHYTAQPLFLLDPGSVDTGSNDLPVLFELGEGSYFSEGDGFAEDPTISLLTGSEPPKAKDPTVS
# Method in brief: as §1
# SPIC = target: T8, SPIC (Homo sapiens, UniProt Q8N5J4 1-248); details: protein: recombinant; tags: N-terminal GST; dsDNA, one strand shown
# T8 sequence: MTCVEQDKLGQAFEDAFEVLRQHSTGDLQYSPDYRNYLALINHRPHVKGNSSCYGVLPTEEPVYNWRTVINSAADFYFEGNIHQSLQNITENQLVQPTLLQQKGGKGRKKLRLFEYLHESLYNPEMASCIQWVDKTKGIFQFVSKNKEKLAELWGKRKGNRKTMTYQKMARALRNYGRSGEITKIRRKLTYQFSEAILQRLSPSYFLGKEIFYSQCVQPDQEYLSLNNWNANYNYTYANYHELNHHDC
# Method in brief: as §1
# ELF4 = ELF4 (Homo sapiens, UniProt Q99607 1-663); details: protein: recombinant; tags: N-terminal GST; dsDNA, one strand shown
# Sequence of ELF4 (Q99607 whole entry): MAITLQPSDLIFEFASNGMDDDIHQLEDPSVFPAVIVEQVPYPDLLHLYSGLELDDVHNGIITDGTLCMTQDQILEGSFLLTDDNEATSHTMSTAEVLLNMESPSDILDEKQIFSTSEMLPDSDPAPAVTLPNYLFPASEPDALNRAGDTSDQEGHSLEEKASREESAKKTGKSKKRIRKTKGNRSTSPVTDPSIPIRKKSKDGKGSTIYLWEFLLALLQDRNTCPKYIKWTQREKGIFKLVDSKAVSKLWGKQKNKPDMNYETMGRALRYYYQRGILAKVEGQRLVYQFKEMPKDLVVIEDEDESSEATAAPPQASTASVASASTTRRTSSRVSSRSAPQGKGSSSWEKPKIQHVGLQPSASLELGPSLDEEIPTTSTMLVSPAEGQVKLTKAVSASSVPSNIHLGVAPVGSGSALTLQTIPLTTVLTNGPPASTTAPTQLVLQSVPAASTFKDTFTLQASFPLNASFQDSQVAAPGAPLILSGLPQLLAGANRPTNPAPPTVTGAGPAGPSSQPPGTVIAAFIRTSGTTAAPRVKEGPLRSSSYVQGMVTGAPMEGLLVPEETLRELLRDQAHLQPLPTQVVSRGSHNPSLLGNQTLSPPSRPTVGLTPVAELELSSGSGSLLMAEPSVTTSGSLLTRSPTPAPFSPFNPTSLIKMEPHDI
# Method in brief: as §1
# ELK4 = target: T9, ELK4 (Homo sapiens, UniProt P28324-2 1-405); details: protein: recombinant; tags: N-terminal GST; dsDNA, one strand shown
# T9 sequence: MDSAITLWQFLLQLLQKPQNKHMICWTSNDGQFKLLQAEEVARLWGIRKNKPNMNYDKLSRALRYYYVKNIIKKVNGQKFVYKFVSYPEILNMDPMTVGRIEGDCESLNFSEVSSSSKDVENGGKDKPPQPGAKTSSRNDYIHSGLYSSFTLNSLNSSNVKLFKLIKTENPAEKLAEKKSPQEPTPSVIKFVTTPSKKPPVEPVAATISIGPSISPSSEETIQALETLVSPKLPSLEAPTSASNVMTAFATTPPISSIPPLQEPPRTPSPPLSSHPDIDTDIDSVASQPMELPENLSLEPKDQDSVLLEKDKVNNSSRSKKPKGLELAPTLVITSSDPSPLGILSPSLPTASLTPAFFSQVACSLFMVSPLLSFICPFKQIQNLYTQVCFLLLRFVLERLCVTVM
# Method in brief: as §1
# ETV2 = target: T10, ETV2 (Homo sapiens, UniProt O00321 1-342); details: protein: recombinant; tags: N-terminal GST; dsDNA, one strand shown
# T10 sequence: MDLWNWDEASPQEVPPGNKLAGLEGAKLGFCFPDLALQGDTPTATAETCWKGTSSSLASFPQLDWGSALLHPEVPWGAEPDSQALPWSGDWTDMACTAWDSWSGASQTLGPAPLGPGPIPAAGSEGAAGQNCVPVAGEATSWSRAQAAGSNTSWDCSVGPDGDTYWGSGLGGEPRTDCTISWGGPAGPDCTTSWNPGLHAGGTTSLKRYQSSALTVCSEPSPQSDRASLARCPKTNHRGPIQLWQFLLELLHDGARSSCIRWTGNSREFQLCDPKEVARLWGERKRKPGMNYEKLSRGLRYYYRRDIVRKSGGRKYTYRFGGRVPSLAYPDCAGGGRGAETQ
# Method in brief: as §1
# ELF3 = target: T11, ELF3 (Homo sapiens, UniProt P78545 1-371); details: protein: recombinant; tags: N-terminal GST; dsDNA, one strand shown
# T11 sequence: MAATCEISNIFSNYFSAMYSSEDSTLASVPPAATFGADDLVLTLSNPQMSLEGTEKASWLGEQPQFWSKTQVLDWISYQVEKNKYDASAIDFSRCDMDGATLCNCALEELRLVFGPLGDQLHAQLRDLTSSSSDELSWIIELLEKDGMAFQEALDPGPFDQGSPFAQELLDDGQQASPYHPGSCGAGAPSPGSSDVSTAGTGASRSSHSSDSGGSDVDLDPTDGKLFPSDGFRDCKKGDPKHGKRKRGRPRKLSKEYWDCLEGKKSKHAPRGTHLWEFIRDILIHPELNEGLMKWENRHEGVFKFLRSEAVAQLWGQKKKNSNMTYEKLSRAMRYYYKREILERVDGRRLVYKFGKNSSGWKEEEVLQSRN
# Method in brief: as §1
# CRX = CRX (Homo sapiens, UniProt O43186 1-299); details: protein: recombinant; tags: N-terminal GST; dsDNA, one strand shown
# Sequence of CRX (O43186 whole entry): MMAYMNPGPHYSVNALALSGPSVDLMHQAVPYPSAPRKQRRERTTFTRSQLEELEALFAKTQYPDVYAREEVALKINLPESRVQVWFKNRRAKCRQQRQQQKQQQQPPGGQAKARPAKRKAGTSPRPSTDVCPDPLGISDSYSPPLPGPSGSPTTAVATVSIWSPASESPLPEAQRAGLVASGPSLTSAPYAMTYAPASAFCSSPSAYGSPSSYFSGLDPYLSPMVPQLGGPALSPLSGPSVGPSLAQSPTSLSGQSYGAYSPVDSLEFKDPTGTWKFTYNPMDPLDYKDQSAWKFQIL
# Method in brief: as §1
# ETV1 = ETV1 (Homo sapiens, UniProt P50549 1-477); details: protein: recombinant; tags: N-terminal GST; dsDNA, one strand shown
# Sequence of ETV1 (P50549 whole entry): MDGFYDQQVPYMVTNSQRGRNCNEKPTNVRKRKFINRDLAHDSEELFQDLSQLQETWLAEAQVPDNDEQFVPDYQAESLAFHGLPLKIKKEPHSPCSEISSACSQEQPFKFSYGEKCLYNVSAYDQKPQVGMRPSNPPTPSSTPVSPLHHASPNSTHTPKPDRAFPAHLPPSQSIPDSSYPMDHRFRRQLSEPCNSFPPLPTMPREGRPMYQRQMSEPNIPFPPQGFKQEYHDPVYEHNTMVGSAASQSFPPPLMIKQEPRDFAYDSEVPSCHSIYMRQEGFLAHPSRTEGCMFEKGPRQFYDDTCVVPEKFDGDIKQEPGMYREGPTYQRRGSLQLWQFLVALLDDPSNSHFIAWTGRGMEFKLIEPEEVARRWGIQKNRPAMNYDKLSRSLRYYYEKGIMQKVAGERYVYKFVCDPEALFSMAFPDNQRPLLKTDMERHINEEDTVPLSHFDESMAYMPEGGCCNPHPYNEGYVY
# Method in brief: as §1
sequence,measurement,setting,value
GCTCAT,binding signal,FLI1,"1.23 fold enrichment (6-mer frequency, TF over GST control)"
same,binding signal,ELK1,"1.29 fold enrichment (6-mer frequency, TF over GST control)"
same,binding signal,GABPA,"1.23 fold enrichment (6-mer frequency, TF over GST control)"
same,binding signal,ERG,"1.32 fold enrichment (6-mer frequency, TF over GST control)"
same,binding signal,ELF1,"1.36 fold enrichment (6-mer frequency, TF over GST control)"
same,binding signal,EHF,"1.26 fold enrichment (6-mer frequency, TF over GST control)"
same,binding signal,SPI1,"1.21 fold enrichment (6-mer frequency, TF over GST control)"
same,binding signal,SPIB,"1.31 fold enrichment (6-mer frequency, TF over GST control)"
same,binding signal,ELK3,"1.16 fold enrichment (6-mer frequency, TF over GST control)"
same,binding signal,FEV,"1.2 fold enrichment (6-mer frequency, TF over GST control)"
same,binding signal,ETV5,"1.19 fold enrichment (6-mer frequency, TF over GST control)"
same,binding signal,HSF1,"1.15 fold enrichment (6-mer frequency, TF over GST control)"
same,binding signal,SPIC,"1.32 fold enrichment (6-mer frequency, TF over GST control)"
same,binding signal,ELF4,"1.18 fold enrichment (6-mer frequency, TF over GST control)"
same,binding signal,ELK4,"1.3 fold enrichment (6-mer frequency, TF over GST control)"
same,binding signal,ETV2,"1.39 fold enrichment (6-mer frequency, TF over GST control)"
same,binding signal,ELF3,"1.34 fold enrichment (6-mer frequency, TF over GST control)"
same,binding signal,CRX,"1.35 fold enrichment (6-mer frequency, TF over GST control)"
same,binding signal,ETV1,"1.22 fold enrichment (6-mer frequency, TF over GST control)"

# From paper PMC7862700, “An all-to-all approach to the identification of sequence-specific readers for epigenetic DNA modifications on cytosine”
